Screening data deposited in PubChem BioAssay by ICCB-Longwood Screening Facility, Harvard Medical School.
This is a sample that favours compounds with a hit; in the whole collection about 1.4% have one here.
MbtI inh = MbtI salicylate synthase inhibition; P9WFX0; inhibition, % (no concentration beside the values); 100,000 tested, 0.89% active; purified MbtI enzyme, fluorescence intensity read-out; in the data active = inhibition mostly above about 56%, no sharp cut-off; inactive = mostly below about 77%
Mtb MenB inh = blocks the Mycobacterium tuberculosis MenB enzyme; P9WNP5; MenB enzyme assay, absorbance read-out; inhibition, % (no concentration beside the values); 100,000 tested, 0.43% active; AID 540299; in the data active = inhibition above about 21%, passing the limit was not always enough
PV pol inh = inhibitors of poliovirus RNA polymerase binding and polymerization | % elongation, % (compound at 16.7 µg/mL) | poliovirus polymerase elongation, fluorescence polarization; hits give low values | AID 588519 | 150,000 tested, 0.66% active; in the data active = % elongation below about 90%
Target sequence (P03300 1749-2209 limits assumed): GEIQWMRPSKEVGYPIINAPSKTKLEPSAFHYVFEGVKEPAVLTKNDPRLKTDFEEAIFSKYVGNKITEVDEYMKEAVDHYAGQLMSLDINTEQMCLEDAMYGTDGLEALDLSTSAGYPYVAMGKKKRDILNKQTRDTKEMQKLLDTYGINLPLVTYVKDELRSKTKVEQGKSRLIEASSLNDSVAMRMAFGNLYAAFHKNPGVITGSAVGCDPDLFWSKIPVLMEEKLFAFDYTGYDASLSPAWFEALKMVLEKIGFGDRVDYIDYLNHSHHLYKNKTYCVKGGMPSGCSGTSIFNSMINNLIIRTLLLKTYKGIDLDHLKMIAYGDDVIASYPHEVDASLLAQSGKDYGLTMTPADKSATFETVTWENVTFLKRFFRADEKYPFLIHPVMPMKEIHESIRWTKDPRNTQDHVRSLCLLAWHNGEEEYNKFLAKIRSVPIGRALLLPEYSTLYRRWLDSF
An asterisk follows results filed as active; x = no result given; ! = not confirmed by another sample.

SMILES	MbtI inh	Mtb MenB inh	PV pol inh
COC(=O)c1c(NC(=O)CCCOc2cccc(C)c2)sc2c1CCC2	x	x	101.0
O=C(OCc1ccccc1)Sc1nnc(-c2ccc(Br)cc2)o1	-4.4	x	x
CCOCC(O)CN (configuration not stated)	-4.3	-10.3	100.0
C=CCNC(=O)c1cc(-c2ccc(OC)cc2)on1	-10.7	-9.4	101.0
CCC(C)NS(=O)(=O)c1ccccc1C(F)(F)F (configuration not stated)	-6.7	-9.3	108.0
COc1cccc(C(C)NC(=O)c2ccccc2OC)c1 (configuration not stated)	-4.8	-20.6	102.0
Cc1ccc(C)c(N2CCN(C(=O)Nc3cn(CC(C)C)c(=O)c4ccccc34)CC2)c1	x	x	77.0*
CCc1nnc(Cn2nnc3c(=O)[nH]c(C(=O)Nc4ccc(C)cc4)nc32)s1	16.5	-89.1	86.0*
O=C(OCc1ccc(C#Cc2ccccc2)s1)c1cccs1	-8.7	-1.1	111.0
CN(C)C1(CNC(=O)COc2ccc([N+](=O)[O-])cc2)CCCCC1	x	x	102.0
CC(C)(C)C(=O)OCN1N=CN(Cc2ccccc2)C=C1SC#N	-7.9	-32.3	107.0
CCN(CC)S(=O)(=O)c1ccc(N2CCCC2)c(C(=O)OCC(=O)c2cccs2)c1	0.5	-5.7	99.0
COC(=O)c1c(NC(=S)Nn2cnnc2)sc2c1CCC(C)C2 (configuration not stated)	85.3*	-14.7	99.0
CN(C)/C=C1/C=C(c2ccccc2)OC1=S	79.9*	-167.7	99.0
CCOC(=O)c1cccc(NC(=O)Cc2ccc(NC(=O)N3CCCCc4ccccc43)cc2)c1	x	x	21.0*
O=C(SC1=NCCc2ccccc21)c1ccccc1	1.4	-23.9	103.0
Cc1sc2nc3n(c(=O)c2c1-c1ccccc1)CCC3	87.4	-19.4	76.0*
Cc1ccc2oc(=O)c(C(=O)O)cc2c1	10.8	-8.5	102.0
COC(=O)c1sc(-c2ccc(F)cc2)cc1NC(=O)C(F)(F)F	-3.2	-16.0	103.0
CS(=O)(=O)Nc1nnc(CSc2ccccc2)s1	-3.0	-16.2	102.0
CCCSc1nnc2n(-c3cc(C)cc(C)c3)c(=O)c3ccccc3n12	23.3	-6.3	x
CCOc1ccc(/C=C/C(=O)Nc2sc3c(c2C(=O)OC)CCCC3)cc1	x	x	106.0
CCOC(=O)CCc1c(C)nc2ncnn2c1C	-0.6	x	x
Cc1ccc(C(=O)CSc2cccc[n+]2[O-])cc1	69.3*	x	100.0
NC(N)=N/N=C/c1ccc(O)c(Cl)c1	-4.8	-22.1	102.0
SMILES	MbtI inh	Mtb MenB inh	PV pol inh
Cc1cc(NC(=O)CSc2ccccc2)no1	4.0	32.1*	98.0
CCC(C)NC(=O)c1nc2c(nnn2Cc2ccccc2Cl)c(=O)[nH]1 (configuration not stated)	-1.2	-12.2	104.0
c1ccc2[nH]c(SCCCN3CCCCC3)nc2c1	7.8	-18.7	99.0
CCCSc1nc2ccc(S(=O)(=O)N3CCOCC3)cc2[nH]1	93.3*	-20.3	64.0*
Nc1cccc(OCc2ccc(F)cc2)c1	-7.0	-38.0	105.0
c1ccc(Nc2ccccc2)cc1	-7.6	-15.8	104.0
O=c1cc(CSc2nnc3sc4ccccc4n23)c2ccc(Br)cc2o1	-18.1	-4.2	108.0
Cc1cc(=S)[nH]c2ccccc12	60.6*	-40.0	104.0
COC(=O)C(N)C12CC3CC(CC(C3)C1)C2 (configuration not stated)	3.1	17.2	101.0
O=C1CCCCCN1Sc1ccccc1	69.6*	9.0	102.0
CC(C)Cc1nn2c(=O)cc(COC(=O)c3cccc(NC(=O)c4cccs4)c3)nc2s1	x	x	108.0
CCc1ccc(C=C2C(=O)N(C)C(=S)N(C)C2=O)cc1	98.7*	-73.5	98.0
CC(C)N(CCNc1nnnn1-c1ccccc1)C(C)C	-10.7	-33.6	x
CCc1ccc(C(=O)CSc2cccc[n+]2[O-])cc1	46.0	x	104.0
CC(C)CN(C(=O)c1ccc(Cl)cc1)c1c(N)n(CC(C)C)c(=O)[nH]c1=O	3.7	-26.3	105.0
Cc1c(/C=N/NC(=O)Cc2cccs2)cc(C#N)n1C	2.9	-2.2	99.0
Cc1sc(NC(=O)COc2ccc(C(C)(C)C)cc2)c(C(=O)OC(C)C)c1C	x	x	104.0
COC(=O)C1=C(C)OC(N)=C(C#N)C1c1cc2ccc(C)cc2[nH]c1=O (configuration not stated)	26.2	-16.1	102.0
CC1(C)CC(=O)C2=C(C1)Nc1ccccc1N(C1OC(=O)c3ccccc31)C2c1ccco1 (configuration not stated)	39.6	-16.8	100.0
Cc1cnc(C)c(N(C)C)n1	70.2	31.3*	57.0*
O=C(O)CCN1C(=O)/C(=C/c2ccccn2)SC1=S	74.5*	-155.4	99.0
O=C(O)c1ccc(CN2C(=O)SC(Nc3ccccc3)C2=O)cc1 (configuration not stated)	-2.0	-1.5	101.0
CN(C)C(=O)CSc1nc2cc(S(=O)(=O)N3CCOCC3)ccc2o1	87.4*	-10.9	81.0*
CCOC(=O)c1sc(S(C)=O)c2c1CCc1conc1-2 (configuration not stated)	-0.2	-7.4	103.0
O=C1CCCCCN1C(=O)c1ccccc1	7.3	-15.7	102.0
SMILES	MbtI inh	Mtb MenB inh	PV pol inh
COc1cccc(CNC(=O)Nc2cn(CC(C)C)c(=O)c3ccccc23)c1	x	x	31.0*
COc1ccc(C(c2ccc3cccnc3c2O)N2CCCC2)cc1 (configuration not stated)	x	x	100.0
CNS(=O)(=O)c1ccc2ccccc2c1	-1.8	x	101.0
CC1CSC(N(C(=O)/C=C/c2cn(CCC#N)c3ccccc23)c2ccc(Cl)cc2)=N1 (configuration not stated)	-6.5	-25.3	105.0
O=C(CSc1nc2c(c(=O)[nH]1)CSC2)c1ccc(Cl)cc1	82.0*	1.5	101.0
N#Cc1c(N2CCCC(O)C2)nc(N)c2c(N)nc3c(c12)CC(=O)N3C12CC3CC(CC(C3)C1)C2 (configuration not stated)	-14.4	-24.6	39.0*
N#Cc1c(N)sn(-c2ccccc2)c1=S	94.2*	-5.5	79.0*
CCN(CC)CCn1cnc2ccccc21	x	2.0	106.0
CC(=O)Nc1cccc(N2C(=O)C=CC2=O)c1	95.5*	-58.4	105.0
FC(F)(F)c1cc(-c2cccs2)n[nH]1	-7.8	0.7	104.0
Cc1c(C(=O)O)cc(-c2ccccc2)n1CCSc1cc(C(F)(F)F)nc2ccccc12	-1.4	5.3	102.0
S=c1[nH]nc(Cc2ccccc2)n1Cc1ccccc1	61.6*!	-5.8	103.0
C=CCn1c(SCC(=O)Nc2cc(C)on2)nnc1C1COc2ccccc2O1 (configuration not stated)	-16.1	-12.2	101.0
CCCN=C1NN=C(c2cc(C)n(Cc3ccc4c(c3)OCO4)c2C)CS1	-0.5	-9.3	108.0
O=C(/C=C/c1ccco1)Nc1cccc(NC(=O)/C=C/c2ccco2)n1	x	3.6	95.0
CC(C)(C)NC(=O)Nc1cc(C(F)(F)F)cc(C(F)(F)F)c1	0.2	-8.8	106.0
Cc1cc(C)c(NC(=O)C(C)n2nnc3sc(-c4ccccc4)cc3c2=O)c(C)c1 (configuration not stated)	x	x	112.0
COC(=O)CN(C)c1nnc(N)s1	96.2*	-4.8	91.0
COc1ccc(N2CCN(C(=O)Nc3cn(CC(C)C)c(=O)c4ccccc34)CC2)cc1	x	x	108.0
